Assay outcomes deposited in PubChem by several laboratories.
The list is not random: actives were taken first. Their share in the collection is about 7%.
ADAM10 inh: human ADAM10 inhibitors, primary screen, biochemical, QFRET, HTS; AID 720582, 2013; inhibition, % at 7 µM; 370,000 compounds, 0.62% hits; recombinant ADAM10, EDANS/DABCYL FRET peptide cleavage, 3 h;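 active means inhibition above a per-campaign cutoff equal to the mean of compounds falling between control-based bounds plus 3 SD, cut at about 20% in these data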;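 further: 0% = DMSO wells while the 100% control is not disclosed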
GRIN3A LBD mod: binders of NR3A ligand-binding domain, primary screen, biophysical, differential scanning fluorimetry, uHTS; AID 1259313, 2017; Glutamate receptor ionotropic, NMDA 3A (GRIN3A) ligand-binding domain; 340,000 compounds, 2.5% hits; Tm shift relative to glycine control, % at 25 µM; NR3A LBD differential scanning fluorimetry, Tm shift; 0% = protein alone, 100% = glycine-bound protein;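 active means melting temperature shift of at least 10% of the positive control shift, at one fixed dose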
proKLK7 act: proKLK7 zymogen activators, primary screen, biochemical, fluorescence intensity; Kallikrein-7 (Homo sapiens), P49862; purified proKLK7, EDANS-DABCYL substrate fluorescence; 100% is mature enzyme control, 0% vehicle; activation, % at 7 µM; 370,000 compounds, 0.9% hits; AID 652039, 2013;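 active means activation above the mean of all tested compounds plus 3 SD, computed per campaign excluding outliers beyond control limits, cut at about 13% in these data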
ADAM17 inh: ADAM17 inhibitors, primary screen, biochemical, QFRET; Disintegrin and metalloproteinase domain-containing protein 17 (Homo sapiens), P78536; recombinant ADAM17, EDANS/DABCYL FRET peptide cleavage; inhibition, % at 6.95 µM; 370,000 compounds, 0.83% hits; AID 720648, 2013;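 active means inhibition above the mean of compounds lying between control limits plus 3 SD, set per campaign, cut at about 8.5% in these data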;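 further: 0% = DMSO-only wells as the low control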
Target sequence (P78536 215-824 limits assumed): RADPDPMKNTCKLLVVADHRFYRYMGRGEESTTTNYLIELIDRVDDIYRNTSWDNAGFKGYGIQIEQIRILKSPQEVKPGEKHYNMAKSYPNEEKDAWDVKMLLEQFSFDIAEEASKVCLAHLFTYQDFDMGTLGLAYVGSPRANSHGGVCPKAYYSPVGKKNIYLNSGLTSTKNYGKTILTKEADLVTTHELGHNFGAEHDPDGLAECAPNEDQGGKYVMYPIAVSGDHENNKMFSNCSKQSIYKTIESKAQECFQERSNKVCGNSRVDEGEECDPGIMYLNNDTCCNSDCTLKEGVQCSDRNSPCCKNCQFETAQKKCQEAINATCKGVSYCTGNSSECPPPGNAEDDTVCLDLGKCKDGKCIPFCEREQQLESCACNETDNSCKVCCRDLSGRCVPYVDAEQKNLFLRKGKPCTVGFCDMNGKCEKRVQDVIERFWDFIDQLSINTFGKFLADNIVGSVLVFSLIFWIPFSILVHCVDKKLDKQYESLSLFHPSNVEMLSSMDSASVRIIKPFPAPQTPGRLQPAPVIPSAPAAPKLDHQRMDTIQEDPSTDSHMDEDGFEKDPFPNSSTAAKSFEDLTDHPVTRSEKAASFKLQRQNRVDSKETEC
rCAG RNA binder: binders of r(CAG) RNA repeats, primary screen, biochemical, fluorescence. r(CAG) RNA repeat, TO-PRO-1 dye displacement fluorescence. inhibition, % at 3 µM. 370,000 compounds, 1.3% hits. AID 651821, 2012;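 active means inhibition above the plate cutoff, the mean of all test compounds on that plate plus 3 SD, cut at about 35% in these data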;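 further: 0% = DMSO alone and 100% = 100 µM mitoxantrone as full dye displacement; higher means more dye released from RNA so lower well fluorescence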
AHR activator: AHR activators, primary screen, cell-based, luminescence, luciferase reporter, human | AHR-responsive luciferase reporter cells | activation, % at 5 µM | 320,000 compounds, 2.5% hits | AID 2796, 2010; in the data active means activation above about 47%;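 further: 0% = vehicle wells and 100% = reference agonist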
ADAM10 counter: ADAM10 inhibitors, counter-screen for ADAM17 exosite inhibitor project, biochemical, FRET, human ADAM10; shares compounds with ADAM17 inh; recombinant ADAM10, EDANS/DABCYL FRET peptide cleavage, 3 h; inhibition, % at 6.95 µM; 2,900 compounds, 47% hits; AID 743256, 2014;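 active means mean inhibition over the triplicate runs exceeds the activity threshold set in the earlier primary screen, cut at about 20% in these data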;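 further: 0% = DMSO wells and 100% = marimastat wells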
ADAM17 confirm: ADAM17 inhibitors, hit retest, confirmation, biochemical, QFRET peptide cleavage | shares compounds with ADAM17 inh | recombinant ADAM17, EDANS/DABCYL QFRET peptide cleavage | inhibition, % at 6.95 µM | 2,900 compounds, 65% hits | AID 743257, 2014;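 active means mean inhibition across replicates above the hit cutoff set in the primary screen, cut at about 8.5% in these data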;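 further: 0% = DMSO wells and 100% = marimastat wells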
* = called active by the depositor; nt = not tested or not shown.

SMILES	ADAM10 inh	GRIN3A LBD mod	proKLK7 act	ADAM17 inh	rCAG RNA binder	AHR activator	ADAM10 counter	ADAM17 confirm
Cc1cccc(N2CCN(S(=O)(=O)c3ccc4c(c3)C(C)(C)C(=O)N4C)CC2)c1C	20	-1	1	8.8*	17	3	3	8
Cc1nc2scc(C)n2c(=O)c1S(=O)(=O)NCC1CCN(Cc2ccc(F)cc2)CC1	-203	-3	3	-73	-3	3	nt	nt
CN(C)S(=O)(=O)c1cccc(NC(=O)c2cc(-c3cccs3)nn2-c2cccc(Cl)c2)c1	13	2	0	12*	12	6	14	12*
O=C1OC(c2ccccc2)(N(Nc2ccccc2)c2ccccc2)c2ccccc21 (centres undefined)	-3	nt	0	3	3	nt	nt	nt
Cc1c(C)c2cc(Cl)c(O)c(CN3CCCCC3)c2oc1=O	nt	-1	nt	nt	nt	-2	nt	nt
CC(CN1CCN(C)CC1)OC(=O)c1cccc(F)c1 (centres undefined)	-2	-2	0	-2	-3	1	nt	nt
O=C(O)c1cc(-c2cccs2)nn1-c1cccc(Cl)c1	-3	-2	0	-3	2	-1	nt	nt
CN(C)c1ccc(S(=O)(=O)NCC(=O)OCC(=O)Nc2cc(Cl)cc(Cl)c2)cc1[N+](=O)[O-]	20	18*	0	9.9*	21	3	42*	23*
CC1(C(=O)NS(=O)(=O)c2ccccc2)CCN1C(=O)C1(c2ccc(Cl)cc2)CC1 (centres undefined)	-14	nt	-1	-3	16	nt	nt	nt
NS(=O)(=O)c1ccc(NC(=O)/C=C/c2cccs2)cc1	15	7	0	10*	6	15	-6	3
COc1ccc(C(=O)COC(=O)C(CCCCN2C(=O)C3C4C=CC(C4)C3C2=O)N2C(=O)C3C4C=CC(C4)C3C2=O)cc1 (centres undefined)	8	2	1	9.3*	-2	-1	-3	5
COc1ccc(-c2cc(-c3n[nH]c(=S)n3-c3cc(OC)ccc3OC)[nH]n2)cc1	16	4	0	9.5*	18	13	23*	13*
O=C1NC2(CCCC2)N=C1c1ccc(Cl)cc1	15	-1	-1	9.6*	2	1	12	5
N=c1c2c(ccn1CCCCc1ccccc1)Oc1ccc3ccccc3c1C2c1ccccc1 (centres undefined)	20	nt	nt	9.6*	nt	nt	20*	14*
O=C(c1[nH]c(C(F)(F)F)nc1-c1ccccc1)N1CCC(Cc2ccccc2)CC1	6	nt	0	12*	24	nt	8	7
COC(=O)[C@]12C[C@H](CC(=O)N3CCN(C(=O)C4CC4)CC3)C(=O)N(Cc3cccc4ccccc34)C1=C[C@H](COCc1ccccc1)O[C@@H]2C	8	nt	0	10.0*	7	nt	24*	20*
Cc1ccccc1-c1nnn(Cc2ccc(F)cc2Cl)n1	11	1	-2	10*	-1	1	18	11*
CCn1c(-c2cccs2)nc2ccccc21	-165	1	1	-58	0	3	nt	nt
COc1ccc(-c2n[nH]c(=S)n2-c2cc(OC)ccc2OC)cc1	0	1	0	-1	4	0	nt	nt
CC(=O)C[C@H](O)CC(=O)[C@@H]1OC(=O)CCCCC/C=C/Cc2ccccc21	13	-1	0	8.8*	-5	0	1	-1
Cc1cccc(C)c1NC(=O)C1(C)CSCC(=O)N1CCc1c[nH]c2ccccc12 (centres undefined)	-5	nt	0	11*	10	nt	1	4
CCc1nc2ccc(C(=O)NCc3ccc4c(c3)OCO4)cn2c1N(C)Cc1cccs1	-5	nt	0	2	2	nt	nt	nt
O=[N+]([O-])c1ccc(-c2cnc(SC(c3ccccc3)c3ccccc3)[nH]2)cc1	17	26*	-1	10.0*	17	7	33*	14*
Cc1nc2ccc(NC(=O)c3ccc(Cl)c([N+](=O)[O-])c3)cc2s1	9	-6	0	-1	1	1	nt	nt
O=C(CCCC1=NS(=O)(=O)c2ccccc2N1)Nc1ccccc1	6	1	0	-1	3	0	nt	nt
SMILES	ADAM10 inh	GRIN3A LBD mod	proKLK7 act	ADAM17 inh	rCAG RNA binder	AHR activator	ADAM10 counter	ADAM17 confirm
O=C(CSc1nnc(-c2ccccc2)n1-c1ccc(Cl)cc1)Nc1ccccc1-c1ccccc1	19	nt	1	11*	10	nt	21*	14*
CCc1nc2ccc(C(=O)Nc3cc(-c4ccccc4)ccc3OC)cn2c1N(C)Cc1ccc(OC)cc1	-7	nt	-14	-1	7	nt	nt	nt
O=C(COC(=O)C1CCN(c2ccc(C(F)(F)F)cn2)CC1)NCc1ccccc1	-9	1	0	1	-1	0	nt	nt
CNC(=O)COc1ccc(Nc2nnc(-c3ccc(C)c(S(N)(=O)=O)c3)c3ccccc23)cc1	-8	-5	1	-2	4	0	nt	nt
COc1cc(C2c3cc4c(cc3CC3COC(=O)N32)OCO4)cc(OC)c1OC (centres undefined)	-13	0	-1	3	5	nt	nt	nt
CC(=O)C[C@@H](O)CC(=O)[C@H]1OC(=O)CC/C=C\Cc2ccccc21	-5	-1	0	-2	4	0	nt	nt
CN(CCCn1ccc(NC(=O)OCc2ccccc2)nc1=O)Cc1ccco1	-7	nt	0	3	-2	nt	nt	nt
COc1ccc(Cn2c(SC)nc3ccccc32)cc1[N+](=O)[O-]	16	0	0	8.7*	0	0	10	2
Cc1csc(NC(=O)CSc2ccc([N+](=O)[O-])cn2)n1	11	0	0	8.7*	3	6	0	1
CCC(=O)N(CCC(c1ccccc1)c1ccco1)Cc1cccs1 (centres undefined)	3	0	-1	9.8*	8	-1	-2	1
COc1ccccc1N=Nc1nc(-c2ccccc2)c(-c2ccccc2)[nH]1	18	-15	-1	12*	10	-2	15	10*
